CYP2C9 act – CYP2C9 (human) activation; recombinant CYP2C9, luciferin-H conversion, luminescence; hits give high values; factor 1 = untreated enzyme, 0 = blocked; activation factor at 5 µM; AID 1024; P11712; 1.4% of 96,000 active;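 active = activation factor of 2 or more for CYP2C9 at a 5 µM dose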
PostGolgi yeast – growth inhibition of a yeast mutant, post-Golgi transport screen. post-Golgi transport phenotypic cell assay. inhibition, % at 10 µM. 0.9% of 98,000 active;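 note: yeast cells grown in 1536-well plates; yeast grown about 18 h at 30C before absorbance read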
PostGolgi ctrl – yeast control strain growth, post-Golgi counter-screen | efflux-deficient yeast background strain, growth absorbance A615, 16 h | 5% of 98,000 active | inhibition, % at 10 µM
CYP2C19 act – activators of human cytochrome P450 2C19 | P33261 | recombinant CYP2C19, luciferin-H EGE luminescence; hits give high values; 0 = fully inhibited enzyme, 1 = untreated enzyme | activation factor at 5 µM | 96,000 tested, under 10 active | AID 1025;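 active = activation factor of at least 2 at 5 µM in the primary screen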
Target sequence (P33261 whole entry, looked up): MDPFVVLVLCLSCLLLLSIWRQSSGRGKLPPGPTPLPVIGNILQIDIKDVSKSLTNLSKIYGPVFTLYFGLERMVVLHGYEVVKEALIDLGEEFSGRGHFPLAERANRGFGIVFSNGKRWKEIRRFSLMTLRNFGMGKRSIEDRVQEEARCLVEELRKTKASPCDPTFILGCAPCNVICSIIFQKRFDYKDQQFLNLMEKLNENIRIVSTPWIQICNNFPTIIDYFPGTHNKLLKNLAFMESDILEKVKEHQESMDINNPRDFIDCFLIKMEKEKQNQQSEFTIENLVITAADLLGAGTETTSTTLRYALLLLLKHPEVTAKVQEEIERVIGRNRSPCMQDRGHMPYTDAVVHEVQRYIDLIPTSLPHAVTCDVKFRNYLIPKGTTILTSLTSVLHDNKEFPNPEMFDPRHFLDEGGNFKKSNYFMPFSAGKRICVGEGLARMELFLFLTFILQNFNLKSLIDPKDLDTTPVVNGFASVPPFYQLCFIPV
CYP2C9 inh – human CYP2C9 inhibition. inhibition, % at 5 µM. P11712. 20% of 96,000 active. CYP2C9 Supersomes, luciferin-H conversion, luminescence;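 active = blocking of liver enzyme CYP2C9 beyond about 50% at 5 µM, limit read from the data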
CYP2C19 inh – inhibitors of human CYP2C19. P33261. CYP2C19 Supersomes, luciferin-H EGE luminescence, 30 min. inhibition, % at 5 µM. 21% of 96,000 active. AID 778;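 active = CYP2C19 inhibition above a set limit at 5 µM in the primary screen, cut at about 50% in these data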
Each line names hits and unclear results; the compound was inactive in the other large screens. Only a sample is shown. Cut-off read from the data, not from the text of the source, unless noted: active = inhibition above about 30%; inactive = the rest.

Cc1ccc(S(=O)(=O)N(CC(=O)NCc2ccncc2)C2CCCCC2)cc1	CYP2C9 inh 93, CYP2C19 inh 99
O=C(N1CCOCC1)C12CC3CC(C1)CC(c1ccccc1)(C3)C2	none
COc1ccc(-c2cc(C3CCN(c4ccc(C(C)=O)cc4[N+](=O)[O-])CC3)[nH]n2)cc1	PostGolgi ctrl 37.1, CYP2C9 inh 65.0, CYP2C19 inh 84.2
O=C(CN1C(=O)CC(c2ccco2)Sc2ccccc21)NCc1ccc2c(c1)OCO2 (stereo not drawn)	CYP2C9 inh 86, CYP2C19 inh 94
CCn1c(-c2cc(Cl)ccc2OC)n[nH]c1=S	none
O=c1cc(-c2ccccc2)nc(N2CCN(Cc3ccccc3)CC2)[nH]1	PostGolgi ctrl 39
O=C(Cc1ccc(-n2c(=O)[nH]c3ccccc3c2=O)cc1)N1CCN(c2ccccc2)CC1	none
OCCCc1nc2n(n1)C(c1cccs1)C=C(c1ccccc1)N2 (stereo not drawn)	CYP2C9 inh 96, CYP2C19 inh 58
CN(Cc1ccccc1)C(=O)Cn1c(=O)oc2cc(S(=O)(=O)N3CCCC3)ccc21	PostGolgi ctrl 35, CYP2C9 inh 65
CC(=O)Oc1ccccc1C(=O)Oc1ccc(/C=N/n2cnnc2)cc1	CYP2C9 inh 95
CCOC(=O)c1ccc(NC(=O)CSc2nc(SC)ns2)cc1	CYP2C9 inh 60.0, CYP2C19 inh 54.6
COCCNC(=O)CN(c1ccc(C)cc1)S(=O)(=O)c1ccccc1	none
O=C(Nn1cnnc1)c1cc2cc(Br)ccc2oc1=O	CYP2C19 inh 54
Cc1ccnc(SCC(=O)N2CCC(C(N)=O)CC2)n1	none
O=C1CC(NCc2cccs2)C(=O)N1c1ccc(Cl)cc1 (stereo not drawn)	none
Cc1cc(C(=O)Nc2c(C)n(C)n(-c3ccccc3)c2=O)c2ccccc2n1	none
Cc1cccc(OCC(=O)NNc2c3ccccc3nc3ccccc23)c1	CYP2C9 act 2
O=C(Cc1cccs1)Nc1ccccc1NC(=O)Cc1cccs1	CYP2C19 inh 51
CCOC(=O)c1c(NC(=O)COC(=O)Cn2c(C(F)(F)F)nc3ccccc32)sc(C)c1C	none
Cc1ccc2cc(CCNC(=O)CC(C)C)c(=O)[nH]c2c1	none (no result: CYP2C9 act, CYP2C19 act, CYP2C9 inh, CYP2C19 inh)
COC(=O)c1nn(C23CC4CC(CC(C4)C2)C3)c2c1C(=O)N(c1ccc(F)cc1)C2=O	none
Cc1sc(NC(=O)c2cccs2)nc1-c1ccccc1	none
Cc1nn(Cc2ccccc2Cl)c(C)c1C(=O)N1CCN(c2ccccc2)CC1	CYP2C9 inh 72, CYP2C19 inh 62
O=c1oc(-c2ccc(Br)o2)nc2ccccc12	CYP2C19 inh 77
Cc1nn(-c2ccccc2)c2sc(C(=O)OCN3C(=O)c4ccccc4C3=O)cc12	none (no result: PostGolgi yeast, PostGolgi ctrl)
Cc1ccc(-c2nnn(CC(=O)N(c3cccc(O)c3)C(C(=O)NC(C)(C)C)c3cccs3)n2)o1 (stereo not drawn)	none
O=S1(=O)CCC(S(=O)(=O)N2CCCCCC2)C1 (stereo not drawn)	none (no result: CYP2C9 act, CYP2C19 act, CYP2C9 inh, CYP2C19 inh)
O=C(NCc1ccccc1)C(c1ccc(F)cc1)N(Cc1ccco1)C(=O)c1ccccn1 (stereo not drawn)	CYP2C19 inh 61.5
COc1cc(/C=C2\SC(c3ccc(C)cc3)=NC2=O)ccc1O	none
Cc1cccc(CN(C)CCc2ccccn2)c1	none
O=C(NCC1CCCO1)C1CC(=O)N(C2CCCC2)C1 (stereo not drawn)	none
CCCC(=O)NC(Nc1ccc(S(=O)(=O)Nc2ncccn2)cc1)(C(=O)OCC)C(F)(F)F (stereo not drawn)	none
OC(C#Cc1ccccn1)c1cccs1 (stereo not drawn)	none
Cc1cnn(CCC(=O)NNC(=S)Nc2ccccc2)c1	none
Cn1c(SCC(N)=O)nnc1-c1ccccc1	none
O=C(NC(=S)NCCc1ccccc1)c1ccccc1	none
CCc1ccccc1NC(=O)CSc1nc(-c2ccccc2)nn1C(=O)c1cccc([N+](=O)[O-])c1	CYP2C9 inh 73.8, CYP2C19 inh 76.4
CC(=O)c1ccc(NS(=O)(=O)c2ccc(C)cc2)cc1	CYP2C9 inh 80, CYP2C19 inh 80
CCOC(=O)C1CCCN(S(=O)(=O)c2ccccc2)C1 (stereo not drawn)	none
CCOc1ccc2[nH]c(S(=O)(=O)CC)nc2c1Cl	none
O=c1oc2ccccc2c2c1ncn2CCN1CCOCC1	CYP2C19 inh 50
Fc1ccccc1NC(=S)NN(Cc1ccccc1)c1ccccc1	CYP2C9 inh 82, CYP2C19 inh 95
CCOc1cc(S(=O)(=O)N2CCN(CC)CC2)ccc1Cl	CYP2C9 act 2.3, CYP2C19 inh 65
COC(=O)C1=C(N)Oc2cc(C)n(Cc3cccnc3)c(=O)c2C1c1ccc(OC)c(OC)c1OC (stereo not drawn)	none
COCCCNC(=O)c1ccc(CS(=O)(=O)c2ccc(OC)cc2)o1	none
CN(C)CCNC(=O)Cn1nc(-c2ccc(Cl)cc2)ccc1=O	none
Cc1nc(N2CCN(C(c3ccccc3)c3ccccc3)CC2)[nH]c(=O)c1C	none
Cn1c(CSCc2ccc(Cl)cc2)nnc1SCC(=O)Nc1nc2ccccc2s1	none
Cc1ccc(OC(=O)NC2CCS(=O)(=O)C2)cc1C (stereo not drawn)	none
O=C(CNC(=O)c1ccco1)OCc1ccc(C(=O)Oc2ccccc2)cc1	CYP2C9 inh 58
N#CCCN1CCn2c1nc1ccccc12	none
COc1cccc(Nc2ncnc3ccccc23)c1	none
COCCCN1C(=O)c2[nH]nc(-c3cc(C)cc(C)c3O)c2C1c1ccc(O)c(OC)c1 (stereo not drawn)	CYP2C9 inh 63, CYP2C19 inh 87
O=S(=O)(c1ccc2c(c1)OCCO2)N(Cc1ccc(F)cc1)Cc1nnc(-c2cccs2)o1	PostGolgi ctrl 35, CYP2C9 inh 87
COC(=O)CN1C(=S)N(c2ccc(Cl)cc2)C(=O)C1CC(=O)Nc1ccc(Cl)cc1 (stereo not drawn)	none (no result: CYP2C9 act, CYP2C19 act, CYP2C9 inh, CYP2C19 inh)
CN1c2ccccc2C(C)(C)C12CCCC(=O)N2 (stereo not drawn)	none
Cn1c(SCC(=O)c2ccccc2)nnc1-c1cccc(N)c1	CYP2C19 inh 95
O=C(c1coc(=O)c2ccccc12)N1CCN(Cc2ccccc2)CC1	CYP2C19 inh 55
Cn1c(CNC(=O)Nc2ccccc2Cl)nnc1SCc1ccccc1	CYP2C19 inh 64
CC(=O)NCCC(=O)Nc1ccc(C)c(F)c1	none
CC(C)c1nnc(NC(=O)CC(=O)Nc2ccccc2C(=O)O)s1	none
O=C(CN(Cc1ccc(F)cc1)C(=O)C1CSC(=O)C1)NC1CCCCC1 (stereo not drawn)	none
O=C(O)CCC(=O)N1N=C(c2cccs2)CC1c1cn(-c2ccccc2)nc1-c1ccccc1 (stereo not drawn)	none
Cc1cc(C)c(S(=O)(=O)c2ccccc2C)c(OCC(C)(C)C)n1	none
CCc1ccc(-c2csc3ncn(CC(=O)N4CCOCC4)c(=O)c23)cc1	none
Cc1ccccc1NC(=O)NCCc1nc2ccccc2[nH]1	CYP2C19 inh 60.5
CCOC(=O)c1c(-c2ccc(C)cc2)csc1NC(=O)C1CC=CCC1C(=O)O (stereo not drawn)	none
Nc1cc(Cl)ccc1Oc1ccc2ccccc2c1	CYP2C19 inh 70.9

Screening data: PubChem, several laboratories
